From PubChem
Shown are actives, neighbours in structure and some others; about 21% of the full set was active somewhere.
CHX counter: counter-screen hit for Shiga toxin inhibitors, cycloheximide; cell reporter, cycloheximide protein synthesis inhibition counterscreen; max response, %; 300,000 compounds, 12% hits; AID 2314; in the data active = max response mostly above about 13%, no sharp cut-off; inactive = mostly below about 14%; also: read at 38.3 µM for the half of the compounds with a filed dose; 0% is about no effect
Pf growth 96h: inhibits malaria parasite growth, 96 h; 320,000 compounds, 6.9% hits; Potency, µM (top dose mostly 28.7 µM), without a hit: top-dose activity change, negative = inhibition, usual class: inhibitors; AID 504834; P. falciparum luciferase reporter growth, 96 h; also: potency is read from the fitted curve at half-maximal effect; % is scaled to controls: 0 for no effect and ±100 for the full control effect
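Luminescence readout: decreased luciferase signal marks inhibited growth of reporter-expressing P. falciparum in infected red cells (2% hematocrit, 0.05% parasitemia final), exposed to compound two generations (96 h, 37 C, 5% CO2).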
Shiga toxin inh: Shiga toxin inhibition; Vero cells, Shiga toxin protein synthesis inhibition reporter; inhibition, % at 38.7 µM; 290,000 compounds, 9.2% hits; in the data active = inhibition mostly above about 28%, no sharp cut-off; inactive = mostly below about 43%; also: 0% is about no effect
AMA1 RON2 block: inhibitors of Plasmodium falciparum AMA1-RON2 interaction; AlphaScreen AMA1-biotinylated RON2 peptide binding; Potency, µM (titrated, usually from 58.2 µM), for inactives: at the highest dose activity change, negative = inhibition, most hits filed as inhibitors; 360,000 compounds, 0.2% hits; AID 720542;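 also: potency is read from the fitted curve at half-maximal effect; 0% = vehicle wells and -100% = peptide control; nearly all actives have a fitted effect of over 45% in size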
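AMA1 (3D7) with his tag at 25 nM final met compounds first, then biotinylated RON2 peptide at 25 nM; detection used donor plus acceptor beads, 10 µg/mL apiece, read by AlphaScreen after 30 min at room temperature.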
HCV inh: blocks hepatitis C virus. 340,000 compounds, 3.4% hits. Potency, µM (series often up to 41.8 µM), for inactives: top-dose activity change, negative = inhibition, most hits filed as inhibitors. Huh7.5.1 HCVcc-Cre infection, luciferase reporter, 44 h; also: potency is read from the fitted curve at half-maximal effect; % is scaled to controls: 0 for no effect and ±100 for the full control effect
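Luciferase read-out (15 sec integration) after a 15 min room-temperature substrate step quantifies HCVcc-Cre infection. Cells, 1,000 per well, had compound added 4 h post-plating, then virus at ~0.5 moi, and were cultured 44 h.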
Pf growth 48h: P. falciparum growth inhibition at 48 hours (one generation). Potency, µM (doses to about 28.7 µM), for inactives: at the highest dose activity change, negative = inhibition, most hits filed as inhibitors. P. falciparum luciferase growth in erythrocytes, 48 h. AID 504832. 310,000 compounds, 5.9% hits; also: potency is read from the fitted curve at half-maximal effect; % is scaled to controls: 0 for no effect and ±100 for the full control effect
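Luciferase-expressing P. falciparum in infected erythrocytes (2% hematocrit, 0.1% parasitemia final) in RPMI 1640/0.5% Albumax were exposed to compound for 48 hours at 37 C, 5% CO2; growth read as luminescence.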
Numbers without * were called inactive; i = inactive; ? = inconclusive; / = not tested or not shown; [ ] = another dose, or the depositor's remark. Unless noted, calls follow the shape of the dose curve; as a rule, active = well fitted curve in the direction sought with a large enough effect; inconclusive = small, poorly fitted or top-dose-only effect, or another doubt; inactive = no such curve, though single readings can be large; an effect the other way counts as inactive or inconclusive.

SMILES	CHX counter	Pf growth 96h	Shiga toxin inh	AMA1 RON2 block	HCV inh	Pf growth 48h
CC(C)(C)c1ccc(-c2nnc(SCC(=O)NC3CCS(=O)(=O)C3)n2N)cc1 (centres undefined)	16.1	92.2%	32.5	65.3%	0.9%	54.8%
CCC(Oc1ccccc1)C(=O)NCCCN1CCOCC1 (centres undefined)	-2.3	2.5%	-4.6	-4.2%	16.8%	1.8%
COc1ccccc1CN(C(=O)CNC(=O)c1ccco1)C(C(=O)NCC1CCCO1)c1ccc(OC)c(OC)c1 (centres undefined)	1.7	?	-3.4	8.7%	-10.0%	0.0%
Cc1cc(Cl)c2oc(C(=O)N3CCN(c4cccc(C)n4)CC3)c(C)c2c1	46.6*	3.7µM*	/	?	9.9%	7.2%
COc1ccccc1N1C(=NC(=O)COc2ccccc2)SC2CS(=O)(=O)CC21 (centres undefined)	0.9	?	-1.7	-15.4%	13.7%	-15.2%
Cc1cccc(OCCC(=O)Nc2ccc(C)c(S(=O)(=O)N3CCCCC3)c2)c1	-2.6	?	-4.6	-4.3%[11.6 µM]	3.16µM*	-14.9%
CC(=O)Nc1cccc(Oc2cnc3ccccc3n2)c1	17.2*	83.1%	45.7*	-4.3%	-23.3%	77.4%
Cc1ccc(NC(=O)CN2c3cccc4cccc(c34)S2(=O)=O)cc1S(=O)(=O)N1CCOCC1	0.8	9.28µM*	-7.5	-4.1%	11.2µM*	?
CCOC(=O)c1cnc2ccc(OCC)cc2c1N(C)Cc1ccccc1	-3.3	?	-4.6	-16.9%	11.2µM*	?
Cc1ccc(NC(=O)c2cc(N3C(=O)C4CCCCC4C3=O)ccc2N2CCOCC2)cc1 (centres undefined)	-1.2	32.4%	-1.5	-0.8%	-24.8%	-14.9%
CCCCCCCCN1C(=O)[C@H](CC(=O)NCCCOCCCC)C[C@@]2(C(=O)OC)CCCCC=C12	/	/	/	-3.8%	/	/
O=C(NC(=S)NC1CCCCCCCCCCC1)c1cccnc1	1.2	-17.6%	-13.7	-6.3%	18.7%	/
C=C1CCN(C(CC(C)C)C(=O)NCc2ccc(Cl)cc2)S(=O)(=O)c2ccccc21 (centres undefined)	-2.7	/	-9.3	/	/	/
Cc1cc(CN(C)C(=O)CCc2nnc(Cc3cccc(C(F)(F)F)c3)o2)on1	33.2*	?	58.1*	6.7%	16.9%	13.2%
CCOC(=O)c1ccc2nc(NC(=O)c3ccco3)sc2c1	27.0*	130.0%	35.0*	15.1%	-10.3%	74.0%
COc1ccc(C(=O)Cc2nnc(C)s2)c(OC)c1	15.9	-21.6%	29.9	1.6%	-4.1%	24.4%
CC(=O)N1c2ccc(S(=O)(=O)N3CCC(C(=O)NCCc4ccc(Cl)cc4)CC3)cc2CC1C (centres undefined)	-1.3	6.3%	2.7	-1.4%	10µM*	?
CCOC(=O)c1sc(NC(=O)c2cccnc2)c(C#N)c1C	-2.2	?	20.3	8.8%	-2.0%	40.4%
COc1ccc(CCNC(=O)C2CCN(S(=O)(=O)c3cccc4nonc34)CC2)cc1OC	1.4	8.28µM*	-17.3	17.5%	-15.6%	-12.0%
CCCCCCOC(=O)C1(O)CC2OC1(C)n1c3ccccc3c3c4c(c5c6ccccc6n2c5c31)C(=O)NC4 (centres undefined)	11.3	/	i	/	/	/
c1cnc2ccc(-c3ccc4ncccc4c3)cc2c1	26.7*	?	/	3.8%	-10.2%	180.0%
CCC(C)NC(=O)CSc1nc2ccsc2c(=O)n1NC(=O)c1ccccc1 (centres undefined)	27.7	8.28µM*	32.9	87.4%	15.7%	/
Cc1ccc(/C=N/NC(=O)c2cccc3ccccc23)o1	-9.1	5.8%	5.5	13.3%	-6.4%	12.3%
CCCC(=O)Nc1cccc(S(=O)(=O)N(C)c2ccccc2)c1	-1.2	-24.0%	-6.2	9.0%	?	-14.1%
CCOc1ccc(C(=O)NC(=S)Nc2ccccc2N2CCC(C)CC2)cc1[N+](=O)[O-]	-2.2	/	-8.8	-0.5%	?	?
SMILES	CHX counter	Pf growth 96h	Shiga toxin inh	AMA1 RON2 block	HCV inh	Pf growth 48h
Cc1ccc(C(=O)Nc2cccc(C(=O)N3CCN(C)CC3)c2)cc1	30.5*	292.6%	70.8*	3.7%	-29.8%	6.1%
CC(C)(C)OC(=O)NCCCC[C@H](NC(=O)c1[nH]cnc1C(=O)N[C@@H](Cc1ccccc1)C(=O)OC(C)(C)C)C(=O)OC(C)(C)C	1.2	3.7µM*	-7.1	107.6%	-13.5%[8.37 µM]	2.94µM*
C[C@H]1NS(=O)(=O)c2ccc(Br)cc2O[C@H]1c1ccccc1	/	/	/	8.1%	1.2%	/
COc1ccccc1N1CCN(C(=O)c2cc(-c3ccc(F)cc3)[nH]c2C)CC1	6.7	-3.6%	-4.4	-15.7%	?	13.1µM*
O=C(Nc1ccc(N2CCN(C(=O)c3ccc(Cl)cc3)CC2)cc1)c1ccc([N+](=O)[O-])o1	5.9	?	10.5	-5.6%	10µM*	3.29µM*
CC1(C(=O)NS(=O)(=O)c2ccc3c(c2)CCO3)CCN1C(=O)CCC1CCCC1 (centres undefined)	/	/	/	-3.2%	/	/
O=C(Nc1ccc(Br)cn1)c1ccc(COc2c(F)c(F)cc(F)c2F)o1	/	4.6%	/	-7.9%	7.1%	27.2%
O=C(NC1CCSC1=O)C1CCCCC1 (centres undefined)	-2.1	10.5%	-3.8	-3.8%	-3.9%	24.5%
O=C(CCCOc1ccccc1)Nc1cccc(S(=O)(=O)N2CCCCCC2)c1	/	?	/	13.5%	?	?
CC(C)CN(C(=O)c1ccc(Br)o1)C1CCS(=O)(=O)C1 (centres undefined)	/	25.6%	/	-8.8%	?	3.8%
O=C(c1ccc(-c2cc(O)c3ncccc3c2)cc1)N1CCNCC1	/	9.28µM*	/	/	/	9.28µM*
O=C(CCl)Nc1cn(-c2ccccc2)nc1-c1ccc(F)cc1	24.2*	?	18.5	15.6%	?	-29.8%
O=C(CNc1cccc(S(=O)(=O)N2CCOCC2)c1)Nc1cccc(Br)c1	/	9.28µM*	/	-14.1%	?	6.57µM*
COc1ccccc1-c1nn(-c2ccccc2)cc1C(=O)N1CCN(C(=O)c2ccco2)CC1	/	-28.5%	/	-4.7%	-0.7%	?
Cc1cc(/C([O-])=C(/C(=S)Nc2ccccc2)[n+]2ccccc2)c(C)n1-c1ccccc1	29.5*	?	43.7	7.7%	-20.1%	/
Cc1cc(C)nc(NC(=O)Nc2ccc(F)cc2F)n1	13.5*	92.2%	16.8	-6.4%	-1.7%	35.8%
CC(Sc1ccc(S(=O)(=O)N2CCOCC2)cn1)C(=O)Nc1ccc(Cl)cc1Cl (centres undefined)	/	?	/	-0.9%	?	11.7µM*
Cc1cccc2nc(=S)n(C(=O)c3ccco3)n12	61.7*	6.1%	197.5*	11.1%	16.8%	108.1%
COc1ccc2cc(C(=O)NCCc3ccccc3)[nH]c2c1	21.6*	66.3%	35.2	-2.0%	-1.9%	0.0%
O=C(CSc1nnnn1-c1ccc2c(c1)OCCO2)N1CCc2ccccc21	-6.8	/	-10.5	-1.9%	10.3%	4.7%
